Laboratory results published in PubChem BioAssay (NCATS).
Records with an inconclusive call do not appear. Where a call stands in place of a potency, no number is given. Unmarked numbers belong to inactive results. Active and inactive are the calls of the source. The call rests on the fitted dose curve; in most records, active means well fitted curve in the direction sought with a large enough effect; inconclusive means small, poorly fitted or top-dose-only effect, or another doubt; inactive means no such curve, though single readings can be large; an effect the other way counts as inactive or inconclusive.

Key:
[1] = tested on: Zika virus NS2B-NS3 protease (linked construct); test: 384 well plate NINDS Rhodamine confirmatory qHTS for Zika virus inhibitors (AID 1347164); details: rhodamine-110 peptide substrate fluorescence; further: potency means the concentration at half of the fitted maximal effect; nearly all actives have a fitted effect of over 65% in size
Excerpt: Description: Assay Submitters (PI): Avindra Nath, Ph.D., National Institute of Neurological Disorders and Stroke (NINDS), Bethesda, MD Radhakrishnan Padmanabhan, Ph.D., Georgetown University (GU), Washington D.C. Zika Virus causes congenital defects, including microcephaly and is associated with Guillain-Barre syndrome, eningoencephalitis and myelitis in infected adult. […] Using a target-based approach, we hope to establish a screening paradigm to uncover novel, cell-active NS2B-NS3 protease (Zika Virus) specific inhibitors from NCATS' collection of small molecules using qHTS. […] Four assay panel was created to identify potential Zika Virus inhibitors. Namely, (1) GU unlinked NS2B-NS3 AMC tagged protease qHTS, (2) GU unlinked NS2B-NS3 Rhodamine tagged protease qHTS, (3) NINDS linked NS2B-NS3 AMC tagged protease qHTS, (4) NINDS linked NS2B-NS3 Rhodamine tagged protease qHTS. Active compounds are validated using a secondary assay in 384 well plate format. Early Translation Branch (ETB) National Center for Advancing Translational Sciences (NCATS), Rockville, MD National Institute of Health (NIH), Bethesda, Maryland
384-well NINDS Rhodamine Assay: The protease was diluted to 7.5 nM, 40.9 nM, or 82 nM in assay buffer and dispensed into a 96-well PCR plate (Applied Biosystems); 20 or 22 microL was transferred to a black 384-well assay plate (final protease concentration of 5 nM, 30 nM, or 60 nM, respectively). Compounds (3 microL, 1 microM - 10 mM, DMSO) were diluted and transferred to the assay plate (final concentrations ranged from 100 nM to 1 mM). Compounds were incubated with protease for ~15 minutes. The substrate, Rhodamine 110 (Ac-LKRR-Rd; Genscript), was dissolved in DMSO to a concentration of 6 mM and further diluted into assay buffer to a working concentration of 180 microM, then dispensed into a 384-well preparation plate (Eppendorf). A multichannel repeat pipettor was used to add 3 or 5 microL of substrate to the assay plate to give a final concentration of 10 microM. The plate was incubated in the dark at room temperature. After 25 minutes, the fluorescence intensity (excitation: 485 nm, emission: 538 nm) was measured and normalized to no-enzyme and no-inhibitor controls. Aprotinin39 (VWR) was used as an intraplate control.

[2] = Vero cells viability qHTS for Zika virus inhibitors (AID 1347167); details: cytotoxicity counter-screen (Zika); series mostly up to 45.9 µM
Method in brief: (§1)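 Compounds were tested in concentration series on cells grown in DMEM containing 4% FBS. After 24 to 48 hours, cellular ATP was measured by luminescence with CellTiter Glo.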

[3] = HepG2 cells viability qHTS for Zika virus inhibitors (AID 1347168); details: Zika counter-screen; series mostly up to 45.9 µM
Method in brief: as §1

[4] = Tertiary RLuc qRT-PCR qHTS assay for Zika virus inhibitors (AID 1347169); details: infected Vero cells, reporter luminescence, 48-72 h; series mostly up to 45.9 µM; further: top concentration of the series differs between compounds; nearly all actives have a fitted effect of over 55% in size
Method in brief: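 Vero cells (1,000 per well) plated overnight at 37 degrees C, treated with compound in DMSO, then infected with recombinant ZIKV-RLuc (Cambodian) at MOI 1-2 for 48-72 hrs. Live-cell Renilla luciferase substrate added; luminescence read after 1-1.5 hrs.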

[5] = qHTS to identify inhibitors of the type 1 interferon - major histocompatibility complex class I in skeletal muscle: primary screen against the NCATS Mechanism Interrogation Plate v5.0 (MIPE) Libary (AID 1347411); details: iHSKM cells + IFN-b, HiBiT-tagged MHC-I luminescence, 24 h; series mostly up to 45.8 µM; further: nearly all actives have a fitted effect of over 65% in size
Method in brief: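 Cells were genome-edited human myoblasts carrying a HiBit tag on endogenous HLA-B. They were treated with IFN-beta (4.0 ng/ml) and titrated compounds (top 46 uM) for 24 hrs before lytic HiBiT detection.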

## O=C(O)Cc1cc(I)c(Oc2ccc(O)c(I)c2)c(I)c1
[1]
  Potency: 3.16 µM (active)
[2]
  outcome: inactive
[3]
  outcome: inactive
[4]
  activity change, negative = inhibition: 45.7% [at 0.566 µM]

## CC[C@H](CC[C@@H](C)[C@H]1CC[C@H]2[C@@H]3CC=C4C[C@@H](O)CC[C@]4(C)[C@H]3CC[C@]12C)C(C)C
[5]
  Potency: inactive

## N[C@@H](Cc1cc(I)c(Oc2ccc(O)c(I)c2)c(I)c1)C(=O)O
[4]
  activity change, negative = inhibition: 35% [at 3.57 µM]

## CCCCC[C@H](O)/C=C/[C@H]1[C@H](O)CC(=O)[C@@H]1CCCCCCC(=O)O
[5]
  Potency: inactive

## COc1ccc([C@@H]2CC(=O)c3c(O)cc(O[C@@H]4O[C@H](CO[C@@H]5O[C@@H](C)[C@H](O)[C@@H](O)[C@H]5O)[C@@H](O)[C@H](O)[C@H]4O)cc3O2)cc1O
[5]
  Potency: inactive

## CN[C@@H]1[C@@H](O)[C@@H](O[C@@H]2[C@@H](O)[C@H](O[C@H]3O[C@H](CN)[C@@H](O)[C@H](O)[C@H]3O)[C@@H](N)C[C@H]2NC(=O)C(O)CN)OC[C@]1(C)O (stereo not given in full)
[5]
  Potency: inactive

## CC(=O)NCCCS(=O)(=O)O
[5]
  Potency: inactive

## C=C1[C@H](CO)[C@@H](O)C[C@@H]1n1cnc2c(=O)[nH]c(N)nc21
[5]
  Potency: inactive

## CC(C)(C)CC(C)(C)c1cc(Cc2cc(C(C)(C)CC(C)(C)C)cc(-n3nc4ccccc4n3)c2O)c(O)c(-n2nc3ccccc3n2)c1
[4]
  activity change, negative = inhibition: -2.91% [at 1.74 µM]

## CNC(=O)[C@H](Cc1c[nH]c2ccccc12)NC(=O)[C@@H](CC(=O)NO)CC(C)C
[5]
  Potency: inactive

## Cc1cc(-c2ccc(N=Nc3c(S(=O)(=O)O)cc4cc(S(=O)(=O)O)cc(N)c4c3O)c(C)c2)ccc1N=Nc1c(S(=O)(=O)O)cc2cc(S(=O)(=O)O)cc(N)c2c1O
[1]
  Potency: 7.94 µM (active)
[4]
  Potency: inactive
